Shown are actives, neighbours in structure and some others; about 21% of the full set was active somewhere.
Shiga toxin inh: blocks Shiga toxin action in Vero cells. inhibition, % at 38.7 µM. hit rate 9.2% among 290,000. Vero cells, Shiga toxin protein synthesis inhibition reporter. AID 2315; in the data active = inhibition mostly above about 28%, no sharp cut-off; inactive = mostly below about 43%; also: 0% is about no effect
Pf growth 96h: P. falciparum growth inhibition at 96 hours | P. falciparum luciferase reporter growth, 96 h | Potency, µM (series often up to 28.7 µM), for the others: at the top dose activity change, negative = inhibition, most hits filed as inhibitors | hit rate 6.9% among 320,000 | AID 504834; also: potency is read from the fitted curve at half-maximal effect; % is scaled to controls: 0 for no effect and ±100 for the full control effect
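Two parasite generations (96 h, 37 C, 5% CO2) of compound exposure in infected erythrocytes (0.05% parasitemia, 2% hematocrit). Luciferase-reporter P. falciparum; decreased luminescence indicates inhibited growth, aimed at apicoplast-acting delayed death.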
CHX counter: counter-screen hit for Shiga toxin inhibitors, cycloheximide | max response, % | cell reporter, cycloheximide protein synthesis inhibition counterscreen | AID 2314 | hit rate 12% among 300,000; in the data active = max response mostly above about 13%, no sharp cut-off; inactive = mostly below about 14%; also: read at 38.3 µM for the half of the compounds with a filed dose; 0% is about no effect
Pf growth 48h: inhibits P. falciparum growth in the first generation, 48 h; P. falciparum luciferase growth in erythrocytes, 48 h; Potency, µM (top dose mostly 28.7 µM), for inactives: at the top dose activity change, negative = inhibition, hits mostly inhibitors; hit rate 5.9% among 310,000; AID 504832; also: potency is read from the fitted curve at half-maximal effect; % is scaled to controls: 0 for no effect and ±100 for the full control effect
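Compounds are pin-transferred into medium, infected erythrocytes (2% hematocrit, 0.1% parasitemia final) are added, and plates sit one parasite generation at 37 C in 5% CO2. Detection reagent is then added and luminescence measured.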
* marks the source's active call; other numbers are inactive results; i = inactive; ? = inconclusive; / = no result given; ! = not active in a repeat; [ ] = dose if it differs, or a comment. Unless noted, calls follow the shape of the dose curve; as a rule, active = well fitted inhibition curve with a large enough effect; inconclusive = small, poorly fitted or top-dose-only effect, or another doubt; inactive = no such curve, though single readings can be large or run the other way.

SMILES | Shiga toxin inh | Pf growth 96h | CHX counter | Pf growth 48h
CC1Sc2ccc(S(=O)(=O)NCc3ccccc3)cc2NC1=O (stereo not drawn) | 12.9 | 13.1µM* | 1.8 | -1.8%
Cc1ccc(Cl)cc1NC(=O)C1CCCN(S(C)(=O)=O)C1 (stereo not drawn) | 0.7 | 10.4µM* | 1.4 | 12.8%
Cc1ccc2nc(-c3ccncc3)cc(C(=O)NCc3ccccc3F)c2c1 | -2.7 | 14.7µM* | -3.9 | ?
CN(C)C=C1C(=O)c2ccccc2C1=O | 64.8* | / | 27.4* | 5.3%
Nc1nc(CN2CCN(c3ccccc3F)CC2)nc(Nc2ccc3c(c2)OCCO3)n1 | -16.3 | ? | -3.6 | ?
COc1ccc(CC(=O)N/N=C/c2cccs2)cc1OC | -3.9 | -27.8% | -2.1 | ?
O=C(c1ccc2[nH]c(=O)c(=O)[nH]c2c1)N1CCc2ccccc21 | -7.3 | 22.1% | -3.1 | 22.8%
NC(=O)C1CCN(C(=O)c2ccc3nc(N4CCCCC4)sc3c2)CC1 | 70.6* | 98.2% | 35.4* | 7.1%
Cc1ccc2nc(N(CCN(C)C)C(=O)c3cc(Cl)sc3Cl)sc2c1 | 32.8* | 8.1% | 21.8* | 41.0%
O=P(COCCOCCOCP(=O)(c1ccccc1)c1ccccc1)(c1ccccc1)c1ccccc1 | -0.8 | 20.8% | -4.6 | ?
COc1ccccc1Nc1nc(N)nc(CSc2ncccn2)n1 | 95.9* | ? | 28.0* | 60.1%
O=C(Nc1ccccc1)c1oc2ccccc2c1NC(=O)C1CC1 | 2.9 | 31.2% | 1.6 | 18.8%
CC(OC(=O)c1ccco1)C(=O)NCc1cccs1 (stereo not drawn) | -4.4 | 11.7µM* | -3.6 | 0.0%
CN(Cc1cccs1)C(=O)c1ccc(S(=O)(=O)NCc2ccco2)cc1 | 25.6 | ? | 26.9* | -2.4%
CCOc1ccc(/C=N/NC(=O)CN2CCCCCCC2)cc1 | 3.4 | ? | 5.4 | -8.6%
CCOc1cccc(-c2cc(C(=O)NN)[nH]n2)c1 | 18.5 | ? | 9.5 | 18.8%
CCC(=O)Nc1cccc(C(=O)OCc2cccc([N+](=O)[O-])c2)c1 | 1.9 | 28.3% | 7.3 | -17.3%
CCC(=O)NC(c1ccc(OC)cc1)c1c(O)ccc2ccccc12 (stereo not drawn) | -4.4 | -17.0% | -2.9 | ?
O=C(NNC(=S)Nc1ccc(Cl)cc1)c1ccccc1 | 56.9* | 16.6% | 27.1* | 31.4%
Nc1cc(-c2ccc(Br)cc2)nc2cc(-c3ccccc3)nn12 | 92.6* | 3.6% | 23.8 | 29.0%
COc1ccc(NC(=O)C2CCC(=O)N2S(=O)(=O)c2ccc(C)cc2)cc1Cl (stereo not drawn) | -1.9 | -3.1% | -1.5 | 15.8%
COc1ccccc1NC(=O)/C=C/c1ccc2c(c1)OCO2 | 85.4* | -5.2% | 31.0* | 283.7%
Nc1nc(N2CCN(C(=O)c3ccco3)CC2)nc2ccccc12 | 67.1* | -6.4% | 28.0* | ?
CSc1nc2ccc(NC(=O)C3CC(=O)N(Cc4ccccc4)C3)cc2s1 (stereo not drawn) | -12.4 | ? | 20.3 | -21.3%
Cc1cccc(NC(=O)CNC(=O)COc2cccnc2[N+](=O)[O-])c1C | / | 3.5% | / | -6.7%
SMILES | Shiga toxin inh | Pf growth 96h | CHX counter | Pf growth 48h
CCC(=O)Nc1nc2c(c(=O)[nH]1)CCCC2 | 14.5 | ? | -5.9 | -2.7%
Cc1ccc(S(=O)(=O)C2C(=O)N(C)C3(C)CC2c2ccccc2O3)cc1 (stereo not drawn) | -13.7 | -1.4% | -1.0 | -4.4%
Cc1cc(N2CCOCC2)n2ncc(-c3ccc(Cl)cc3)c2n1 | 119.7* | 152.5% | 75.2* | 140.2%
COc1ccc(NC2c3ccccc3C(=O)N2c2cccnc2)cc1 (stereo not drawn) | 7.8 | 10.4µM* | -1.5 | ?
CC1CCCCC12NC(=O)N(Cc1cc(=O)n3ccsc3n1)C2=O (stereo not drawn) | 2.4 | -3.3% | 30.5* | -1.7%
Cc1nnsc1C(=O)Nc1ccc(S(=O)(=O)N2CCC(C)CC2)cc1 | -5.9 | 26.1% | -2.1 | -3.5%
Cc1ccc(-n2nc(C)c3c(C)c(CCC(=O)NCC4CCCO4)c(=O)n(C)c32)cc1 (stereo not drawn) | -4.1 | ? | -4.1 | ?
C[C@]12CC[C@H]3[C@@H](CC=C4C[C@@H](O)CC[C@@]43C)[C@@H]1CC[C@@H]2O | / | ? | / | -10.1%
Cc1nc(N=Nc2ccc(O)cc2)n[nH]1 | 53.3* | 221.7% | 20.4* | 154.2%
Cc1ccc(-c2csc(NC(=O)/C=C/c3cccs3)n2)cc1C | -1.7 | ? | -5.2 | ?
CCCCC(O)(c1ccc(OC)cc1)C(CN1CCOCC1)c1ccccc1 (stereo not drawn) | -5.6 | 24.2% | -2.7 | /
O=C(c1cn(-c2ccccc2)nc1-c1ccccc1)N1CCN(c2ccccn2)CC1 | 29.1 | -18.8% | 23.0* | ?
Cc1ccc(-c2cc(-c3ccc(C)cc3O)[nH]n2)cc1 | 50.9* | -29.8% | 41.3* | -67.4%
Cc1cc(C)n2nc(-c3ccccc3)cc2n1 | 77.1* | -0.1% | 57.2* | 162.7%
COc1ccc(CCNS(=O)(=O)c2ccc(Br)s2)cc1 | 38.6* | -6.1% | 29.2* | -28.0%
COc1cc(/C=C/c2ccc3cccc([N+](=O)[O-])c3n2)ccc1OCC#N | -6.2 | -18.6% | 15.7 | -22.7%
Cc1ccsc1-c1nc(CN2C[C@@H](C)O[C@@H](C)C2)c(C)o1 | -16.4 | -20.9% | 0.9 | -7.4%
O=C(c1cccs1)N1CCC(N2CCN(c3ccccc3)CC2)CC1 | 6.1 | 3.29µM* | 0.7 | 0.8%
CN1CCN(c2ccc(NC(=O)c3ccc(Cl)cc3Cl)cc2)CC1 | / | -21.3% | 14.8* | -27.5%
Nc1nnc(SCC(=O)NN2C(=O)NC3(CCCCC3)C2=O)s1 | 1.6 | 21.6% | -4.3 | -0.8%
COc1ccc(CN2CCNC(=O)C2CC(=O)NC2CCCCCCC2)cc1OC (stereo not drawn) | -2.5 | -7.5% | -1.1 | 11.7µM*
CC(C)(C)NC[C@H](O)COc1nsnc1N1CCOCC1 | -9.0 | 0.675µM*! | -3.5 | 2.39µM*!
C=C[C@@]1(C)CC[C@H]2C(=CC[C@@H]3[C@]2(C)CCC[C@@]3(C)C(=O)O)C1 | -10.2 | / | -3.9 | /
O=C(CSc1ccccc1)N1CCN(C(=O)c2ccco2)CC1 | -3.9 | -20.1% | 7.8 | -0.8%
CCc1ccc(C(=O)Cn2ncc(Cl)c(Cl)c2=O)cc1 | 24.3 | 58.2% | 17.5* | 2.0%
SMILES | Shiga toxin inh | Pf growth 96h | CHX counter | Pf growth 48h
CC(C(=O)N1CCCC1)N1CCN(S(=O)(=O)c2ccc(C(C)(C)C)cc2)CC1 (stereo not drawn) | / | 0.465µM* | / | 0.828µM*
O=C(Nc1ccc(N2CCOCC2)cc1)c1cc2c(s1)CCCCC2 | 44.1 | ? | 12.1 | ?
O=C(Cc1c(O)c2ccccc2[nH]c1=O)NCc1ccccc1F | 93.5* | -10.6% | 60.2* | 3.3%
COc1ccccc1N1CCN(S(=O)(=O)c2cc(Br)cnc2N)CC1 | -4.6 | ? | -3.1 | 14.0%
O=C1/C(=C\c2ccco2)SC(=S)N1c1ccccc1 | 38.8 | 35.8% | 6.9 | 37.9%
O=C(COC(=O)CNC(=O)c1cccs1)Nc1ccc(C(F)(F)F)cc1[N+](=O)[O-] | / | 26.6% | / | ?
COc1ccc(C(=O)NCc2ccc3c(c2)OCO3)cc1S(=O)(=O)N1CCCC1 | / | ? | / | 4.6%
Cc1ccc(-n2nnnc2SCc2ccccn2)cc1C | 47.8 | / | 12.2 | 20.8%
C/C(Cn1cnc([N+](=O)[O-])n1)=N\NC(=O)c1ccc(O)cc1O | 86.7* | ? | 42.1* | 42.8%
